Neddylation inh: blocks human cullin neddylation | P61081+Q13564 | TR-FRET cullin neddylation, biochemical | inhibition, % at 25 µM | actives 0.58% (n = 360,000); in the data active = inhibition above about 36%
TLR4-MyD88 BLA: inhibitors of human TLR4-MyD88 binding; HeLa CL3-4 TLR4/MyD88 BLA complementation, FRET ratio; inhibition, % at 8.4 µM; actives 0.18% (n = 200,000); AID 861; in the data active = inhibition above about 25%;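 also: 0% = vehicle and 100% = reference inhibitor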
GC-B act: GC-B (human) receptor activation | P20594 | HEK293-GC-B cells, CNP EC30, cGMP TR-FRET; 0% at EC30 CNP, 100% saturating CNP | activation, % at 10 µM | actives 0.11% (n = 370,000) | AID 1920062;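 active = activation at 10 µM reaching about 35% in either raw or pattern-adjusted values, limit read from the data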
Target sequence (P20594 whole entry, looked up): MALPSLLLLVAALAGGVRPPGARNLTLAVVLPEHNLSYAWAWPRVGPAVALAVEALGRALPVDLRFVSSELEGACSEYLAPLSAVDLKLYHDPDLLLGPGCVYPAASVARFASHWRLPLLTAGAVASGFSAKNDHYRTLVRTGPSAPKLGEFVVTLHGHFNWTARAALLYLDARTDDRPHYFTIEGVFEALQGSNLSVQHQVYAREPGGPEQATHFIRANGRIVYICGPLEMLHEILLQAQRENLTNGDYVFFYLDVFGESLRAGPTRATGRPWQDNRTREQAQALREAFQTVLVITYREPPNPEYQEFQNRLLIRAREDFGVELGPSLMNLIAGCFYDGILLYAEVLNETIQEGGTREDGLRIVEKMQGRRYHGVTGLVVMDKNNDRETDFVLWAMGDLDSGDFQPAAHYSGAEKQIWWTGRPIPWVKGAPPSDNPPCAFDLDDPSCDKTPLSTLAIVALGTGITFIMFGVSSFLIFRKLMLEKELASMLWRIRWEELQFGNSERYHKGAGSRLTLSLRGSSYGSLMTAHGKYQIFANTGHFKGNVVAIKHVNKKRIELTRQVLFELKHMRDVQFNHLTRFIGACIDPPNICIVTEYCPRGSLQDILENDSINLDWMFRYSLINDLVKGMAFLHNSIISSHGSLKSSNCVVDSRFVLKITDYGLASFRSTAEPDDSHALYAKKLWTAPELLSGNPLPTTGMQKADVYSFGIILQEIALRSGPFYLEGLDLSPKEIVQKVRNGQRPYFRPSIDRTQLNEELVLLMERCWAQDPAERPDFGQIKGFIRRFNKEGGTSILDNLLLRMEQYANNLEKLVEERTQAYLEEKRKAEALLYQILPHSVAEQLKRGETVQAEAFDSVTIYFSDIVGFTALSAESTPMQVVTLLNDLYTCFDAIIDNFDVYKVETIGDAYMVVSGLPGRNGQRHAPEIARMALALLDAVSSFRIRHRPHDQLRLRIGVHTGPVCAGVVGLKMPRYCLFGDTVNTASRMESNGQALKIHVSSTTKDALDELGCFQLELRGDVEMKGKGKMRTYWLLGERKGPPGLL
NOD2 RIPK2 PPI: inhibitors of human NOD2-RIPK2 interaction; O43353; CHO BLA complementation NOD2-RIPK2, CCF4 ratio; inhibition, % at 4.98 µM; actives 0.38% (n = 360,000); in the data active = inhibition above about 21%;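 also: 0% = vehicle only and 100% = reference blocker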
GC-A act: GC-A (human) enzyme activation. P16066. HEK293 GC-A cells, cGMP TR-FRET, EC30 ANP; 0% at EC30 ANP, 100% saturating ANP. activation, % at 10 µM. actives 0.14% (n = 370,000); in the data active = activation above about 40%
TLR9-MyD88 inh: blocks human TLR9 binding to MyD88; Q9NR96+Q99836; CHO BLA complementation TLR9-MyD88, CCF4 FRET ratio; inhibition, % at 4.98 µM; actives 0.21% (n = 340,000);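 active = inhibition above the mean over all tested compounds plus 3 SD, cut at about 21% in these data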;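 also: 0% = DMSO only wells and 100% = clavulanate BLA inhibitor control wells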
Neddyl inh conf: confirmation of human cullin neddylation inhibitors. shares compounds with Neddylation inh. TR-FRET cullin neddylation biochemical assay. calls only at 25 µM. actives 13% (n = 1,800). AID 652217; in the data active = inhibition above about 40%;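 also: neddylation substrate is the cullin 1 ring ligase complex with SKP2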
* hit, by the source's call; i = inactive; x = no result given; + = active, no number. Only some compounds are listed: those with a hit (about 1.2% of all), similar ones and a draw of the others.

SMILES | Neddylation inh | TLR4-MyD88 BLA | GC-B act | NOD2 RIPK2 PPI | GC-A act | TLR9-MyD88 inh | Neddyl inh conf
CCN(CC)C(=O)CSc1ncccc1-c1nc2ccccc2[nH]1 | 43* | -8 | x | 7 | x | -2 | i
COCCn1nnnc1C(C(C)C)N(Cc1cccnc1)Cc1cc2cc(OC)ccc2[nH]c1=O (configuration not stated) | 40* | -2 | -4 | 3 | -6 | -7 | i
COc1c2c(cc3oc(CO[C@@H]4O[C@H](CO)[C@@H](O)[C@H](O)[C@H]4O)cc(=O)c13)O[C@H](C(C)(C)O)C2 | 35* | x | 5 | -2 | 0 | -5 | i
Cc1cc(SCC(=O)Nc2ccc(O)cc2)n2ncc(-c3ccccc3)c2n1 | 39* | x | 1 | -3 | 6 | 6 | i
CCn1c(=O)c(-c2ccccc2)c(O)c2ccccc21 | 41* | -10 | 4 | 2 | -1 | -4 | +
Cc1cc(C)cc(N(CC(=O)NC2CCC(C)CC2)S(=O)(=O)c2ccc(Br)s2)c1 (configuration not stated) | x | x | -6 | x | -6 | x | x
c1cncc(-c2nc(NCc3cccs3)c3ccccc3n2)c1 | -12 | 0 | 8 | 5 | 4 | 4 | x
CCc1ccc(OCC(=O)N/N=C(\C)c2ccccc2OC(F)F)cc1 | -2 | -10 | 1 | -2 | -1 | -16 | x
CCCCCCCCCCn1c2c(c(=N)c3c1CCC3)CCC2 | -3 | 10 | -8 | 17 | -15 | -12 | x
CC(C)(C)CCNc1nc(-c2ccccn2)nnc1-c1ccccc1 | x | x | 4 | x | 1 | x | x
COc1ccc(Cl)cc1Nc1nc(N)c2ccccc2n1 | 45* | x | -14 | 8 | -5 | -6 | +
Cc1ccccc1NS(=O)(=O)c1ccc(OCC(=O)NCc2ccco2)cc1 | 0 | 1 | -2 | -11 | -1 | -6 | x
CN(C)S(=O)(=O)c1cccc(C(=O)N/N=C\c2ccccc2[N+](=O)[O-])c1 | x | x | -7 | x | -6 | x | x
Cc1cc(/C=C2\C(=N)N3N=C(S(C)(=O)=O)SC3=NC2=O)c(C)n1Cc1ccccc1 | 51* | -4 | -1 | 7 | 1 | -5 | x
C=CCN1C(=O)C(CC(=O)O)S/C1=N/N=C/c1ccc(N(CC)CC)cc1 (configuration not stated) | 43* | x | -2 | -6 | 0 | 1 | +
COC(=O)c1cccc(CN2C(=O)SC(Nc3ccccc3)C2=O)c1 (configuration not stated) | 37* | x | -1 | 0 | -3 | 7 | i
CCc1ccc2nc(N(CCN(C)C)C(=O)/C=C/c3cccs3)sc2c1 | 9 | x | x | 10 | x | 3 | x
O=C(O)c1ccc(N/N=C/c2cn(Cc3ccccc3F)c3ccccc23)cc1 | 46* | x | 0 | -2 | 0 | 5 | x
COc1ccccc1NS(=O)(=O)c1cccc(C(=O)N/N=C/c2ccc(N3CCOCC3)cc2)c1 | 41* | -1 | 0 | -4 | 1 | 0 | i
C[C@H](O)C(=O)C1=Nc2c(nc(N)[nH]c2=O)NC1 | 55* | x | -1 | -4 | 2 | 5 | i
O=S(=O)(O)c1ccc(O)c2cc(Nc3ccccc3)ccc12 | 37 | x | 1 | -5 | -24 | 0 | x
COC(=O)c1cnn(-c2nc(OC)cc(OC)n2)c1C | 5 | -19 | 2 | 0 | 1 | -6 | x
COc1ccc(OC)c(C(C(=O)NC2CCCCC2)N(C(=O)c2snc(C(N)=O)c2N)c2ccccc2OC)c1 (configuration not stated) | -173 | x | -14 | -8 | -13 | 0 | x
CCN(CC)CCCN(Cc1cc2cc3c(cc2[nH]c1=O)OCO3)C(=S)NCc1ccco1 | 41* | -1 | 2 | -3 | 5 | -7 | i
CCOC(=O)c1nsnc1NCCSC(=N)N | 40* | -5 | -5 | -11 | 7 | -3 | i
SMILES | Neddylation inh | TLR4-MyD88 BLA | GC-B act | NOD2 RIPK2 PPI | GC-A act | TLR9-MyD88 inh | Neddyl inh conf
C=CCN1[C@@H](C)[C@@H](c2ccccc2)Oc2c(Cl)cccc2S1(=O)=O | x | x | 4 | x | -4 | x | x
Cn1nnnc1SCC(=O)Nc1nc(-c2ccc(F)c(F)c2)cs1 | -10 | x | 0 | -7 | 42* | -1 | x
O=C1CSC(c2cn(-c3ccccc3)nc2-c2cc3ccccc3oc2=O)N1Cc1cccnc1 (configuration not stated) | 42* | -1 | -11 | 7 | 2 | -14 | i
COC(=O)c1cc2c(ccn2-c2ccc(F)cc2)n1CC(=O)OC(C)C | 43* | 1 | -2 | -1 | 3 | -8 | i
CCSc1nnc(-c2ccc(S(=O)(=O)N3CCOCC3)cc2)n1C | 39* | x | -3 | 1 | 3 | -2 | i
CCC[C@H]1[C@@H](OC(=O)N2CCCC2)CC[C@@]23CCCN2C(=O)CCC[C@@H]13 | x | x | -11 | x | -3 | x | x
CCC(=O)N(Cc1ccco1)Cc1cc2cc3c(cc2[nH]c1=O)OCO3 | 41* | 8 | 0 | -6 | 0 | -12 | i
CCCCOCCCNC(=O)C[C@@H]1C(=O)N2CCCC3=C2[C@@]1(C(=O)OCC)CCC3 | x | x | 6 | x | 3 | x | x
Cc1nn(-c2ccccc2)c(N2CCCC2)c1/C=N/NC(=O)c1ccccc1O | 45* | -7 | -3 | -7 | -3 | -5 | i
CCOC(=O)CC1CCCCN1C(=O)c1cc(COc2cccc3cnccc23)on1 (configuration not stated) | 56* | x | 4 | -1 | 0 | 5 | x
O=C(c1cnn2c(C(F)(F)F)cc(-c3cccs3)nc12)N1CCN(Cc2ccccc2)CC1 | 30 | -17 | 46* | 4 | 51* | 9 | x
CC(=O)CC[C@@H]1CC[C@]2(CCCN(C(=O)c3ccno3)C2)O1 | x | x | -4 | x | 6 | x | x
COc1ccc2c(COC(=O)CCS(=O)(=O)c3ccc(C)cc3)cc(=O)oc2c1 | 19 | x | -4 | -2 | -6 | -4 | x
Cc1ccccc1C(=O)NC1CCCCN(Cc2cccc(C(F)(F)F)c2)C1=O (configuration not stated) | x | x | -1 | x | 1 | x | x
CCn1cc(C(=O)O)c(=O)c2cc(F)c(N3CCN(C(=S)NC(=O)c4ccc(OC)cc4)CC3)cc21 | 53* | x | -3 | -2 | -6 | 2 | i
COc1ccc(C2c3[nH]c4ccccc4c3C[C@H]3C(=O)N(c4ccccc4C(=O)N4CCC(C(=O)O)CC4)C(=O)N23)cc1 (some centres not stated) | -5 | x | 13 | -6 | 7 | 10 | x
Nc1nnc(-c2cc3ccccc3oc2=O)s1 | 47* | 14 | -4 | 12 | 11 | 14 | +
COc1cc(/C=C2/S/C(=N/S(=O)(=O)c3ccccc3)NC2=O)c([N+](=O)[O-])cc1OC | -27 | 5 | 2 | -7 | 1 | -4 | x

Screening results (PubChem BioAssay)
